Activity calls are given as the source filed them.

The assay deals with Homeobox protein Hox-A13 (Mus musculus) (UniProt Q62424). The assay can be described thus: inhibitors of HoxA13-DNA binding, primary screen, biochemical, fluorescence polarization, labeled oligonucleotide (AID 1185). The following applies: 15 min, higher = more signal, called active from +8 up or from −8 down.
Sequence of Homeobox protein Hox-A13 (Mus musculus) (Q62424 whole entry, looked up): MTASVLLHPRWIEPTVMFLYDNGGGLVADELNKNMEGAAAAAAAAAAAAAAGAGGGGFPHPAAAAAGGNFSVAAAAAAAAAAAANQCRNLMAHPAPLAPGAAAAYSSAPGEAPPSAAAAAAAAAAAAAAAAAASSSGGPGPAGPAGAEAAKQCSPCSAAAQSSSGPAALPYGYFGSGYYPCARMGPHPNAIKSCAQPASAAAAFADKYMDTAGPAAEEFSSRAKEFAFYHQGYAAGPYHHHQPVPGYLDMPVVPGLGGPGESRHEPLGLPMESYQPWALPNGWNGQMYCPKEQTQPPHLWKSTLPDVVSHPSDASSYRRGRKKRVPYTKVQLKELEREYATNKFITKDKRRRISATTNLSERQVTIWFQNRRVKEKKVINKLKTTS
Consider `O=C1c2ccccc2[C@](Cc2ccccc2I)(C(=O)NCC(F)(F)F)[C@H](c2ccc(CO)cc2)N1Cc1ccccc1Cl`, for which the z-score was -4.2 (inactive).

On to `C=CC[C@]1(C(=O)NCCCOC)N=C(c2ccc(OCCCO)cc2)O[C@H]1c1ccccc1CN=[N+]=[N-]`, for which the z-score was -5.11 (inactive).

On to `COc1cc(C(O)C2C=CC3C(=O)NC(=O)C3N2Nc2ccccn2)cc(OC)c1OC` (stereo not given), for which the z-score is -2.19 (inactive).

Take `[N-]=[N+]=NCc1ccccc1C[C@]1(C(=O)N2CCCCC2)N=C(c2ccc(OCCCO)cc2)O[C@H]1c1ccccc1N=[N+]=[N-]`: the z-score was 0.766 (inactive).

`COC(=O)C(CC#Cc1ccc2c(c1)[C@]1(C(=O)N2)[C@H](c2ccc(OCCO)cc2)N2[C@H](c3ccccc3)[C@H](c3ccccc3)OC(=O)[C@H]2[C@@H]1C(=O)N1CCc2cc(OC)c(OC)cc2C1)C(=O)OC`: the z-score is -1.29 (inactive).

For the molecule `C=CCOC(=O)[C@H]1[C@@H]2C(=O)O[C@@H](c3ccccc3)[C@@H](c3ccccc3)N2[C@@H](c2ccc(OCCOC(=O)[C@@H]3C[C@@H]4C(=O)N[C@@H](CCCCNC(C)=O)C(=O)N4[C@@H]3c3ccc(O)cc3)cc2)[C@]12C(=O)Nc1ccccc12`, the z-score was -1.89 (inactive).

For the molecule `O=C1C[C@@](C(=O)NC2CC2)(c2ccc([N+](=O)[O-])cc2)[C@@H](c2ccc(CO)cc2I)N1C1CCCCC1`, the z-score was -4.72 (inactive).

Turning to `O=C(NCCO)C1=C[C@H](Oc2ccccc2I)[C@@H](O)[C@H](N(Cc2ccco2)C(=O)Cc2ccccc2)C1`, the z-score was -2.48 (inactive).

For the molecule `C=CCN1C(=O)[C@]2(O[C@H](CCn3cc([C@H](O)c4ccccc4)nn3)[C@@H]([Si](C)(C)c3ccc(OC)cc3)[C@@H]2C)c2cc(N3CCC3=O)ccc21`, the z-score was -5.76 (inactive).

As for `CC(C)NC(=O)[C@@H]1c2ccccc2C(=O)N(C2Cc3ccccc3C2)[C@H]1c1ccc(CO)cc1`, the z-score was -1.94 (inactive).

As to `NC(=O)N1C(=O)C2C(C1=O)C1C=C(c3ccc(CO)cc3)C2C(c2cccs2)N1Cc1cccc(OC(F)(F)F)c1` (stereo not given), the z-score was -1.04 (inactive).

For `CC(C)NC(=O)[C@@]1(C)c2ccccc2C(=O)N(Cc2cc(C(F)(F)F)cc(C(F)(F)F)c2)[C@H]1c1ccc(CO)cc1`, the z-score is -3.76 (inactive).

In the case of `COC(=O)[C@@]1(Cc2ccc(OC)cc2)[C@H]2c3cc(C(=O)N(C)C)n(C)c3C[C@H]2CN1C(=O)c1ccccc1`, the z-score was -3.49 (inactive).

Consider `CN1C(=O)C2C=CC(C(O)C#Cc3ccccc3)N(N3CCCCC3)C2C1=O` (stereo not given), for which the z-score was -4.72 (inactive).

For the molecule `COC(=O)C(CC#Cc1ccc2c(c1)[C@]1(C(=O)N2)[C@H](C(=O)Nc2nc3ccccc3s2)[C@H]2C(=O)O[C@H](c3ccccc3)[C@H](c3ccccc3)N2[C@@H]1c1ccccc1OCCO)C(=O)OC`, the z-score was 2.38 (inactive).

For `COCCOC(=O)N1C(=O)[C@@]2(c3cc(C#CC4(O)CCCCCC4)ccc31)[C@H](c1ccc(OCCO)cc1)N1[C@H](c3ccccc3)[C@H](c3ccccc3)OC(=O)[C@H]1[C@@H]2C(=O)N1CCN(c2ncccn2)CC1`, the z-score was 0.253 (inactive).

For `C=C(C)[C@@H]1CC=C(C(O)C2C=CC3C(=O)N(c4ccccc4)C(=O)C3N2Nc2ccccc2)CC1` (stereo not given in full), the z-score is -2.62 (inactive).

Regarding `COC(=O)[C@@]1(Cc2ccc(OC)cc2)[C@H]2c3cc(C(=O)N(C)C)n(Cc4ccccn4)c3C[C@H]2CN1C(=O)c1ccccc1`, the z-score was -5.52 (inactive).

As for `NC(=O)NCC#Cc1ccc2c(c1)[C@]1(C(=O)N2)[C@H](c2ccccc2OCCO)N2[C@H](c3ccccc3)[C@H](c3ccccc3)OC(=O)[C@H]2[C@@H]1C(=O)Nc1nc2ccccc2s1`, the z-score was 1.61 (inactive).

Consider `COC(=O)[C@@]1(Cc2ccc(OC)cc2)[C@H]2c3cc(C(=O)N(C)C)n(CCc4ccccn4)c3C[C@H]2CN1C(=O)c1ccccc1`, for which the z-score is -2.39 (inactive).

Consider `[N-]=[N+]=NCc1ccccc1[C@@H]1OC(c2ccc(OCCCO)cc2)=N[C@]1(Cc1ccccc1)C(N)=O`, for which the z-score was -3.49 (inactive).

Regarding `CC#CC(=O)Oc1ccccc1C=CC(=O)OCC`, the z-score is -2.38 (inactive).

`CCCC[C@@H]1C[C@H]1[C@@H](NC(=O)c1ccco1)c1ccc(-c2ccccc2)cc1`: the z-score is 0.141 (inactive).

For the molecule `CC(C)CNC(=O)[C@@]1(Cc2ccccc2I)c2ccccc2C(=O)N(C2CCCCC2)[C@H]1c1ccc(CO)cc1`, the z-score was -3.77 (inactive).

In the case of `COc1cc2c(cc1O)C(C1CC1)N(Cc1sc3ccccc3c1Cl)CC2` (stereo not given), the z-score was -2.44 (inactive).

For the origin of these results see PubChem BioAssay.
